Data: PubChem BioAssay AID540308 (The Scripps Research Institute Molecular Screening Center, 2011)
About 3,500 (0.97%) of roughly 360,000 compounds were called active. What follows is part of a selection rich in actives, with near analogues and random picks from the rest. Values without a mark were called inactive.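 How the source made its calls: active means activation above a per-plate cutoff, the mean activation of sample wells on that plate plus 3 SD (cut at about 8% in these data); inactive means the rest.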

Each compound was assayed against Melanocortin receptor 4 (Homo sapiens) (UniProt P32245) (assay: activators of MC4R beta-arrestin recruitment – cell-based, luminescence, agonist arm of biased-ligand search, primary screen (AID 540308)). Details: U2OS MC4R beta-arrestin complementation, at 8.9 µM, stronger effect = higher value, percent of melanotan II response, DMSO zero.
Sequence of Melanocortin receptor 4 (Homo sapiens) (P32245 whole entry, looked up): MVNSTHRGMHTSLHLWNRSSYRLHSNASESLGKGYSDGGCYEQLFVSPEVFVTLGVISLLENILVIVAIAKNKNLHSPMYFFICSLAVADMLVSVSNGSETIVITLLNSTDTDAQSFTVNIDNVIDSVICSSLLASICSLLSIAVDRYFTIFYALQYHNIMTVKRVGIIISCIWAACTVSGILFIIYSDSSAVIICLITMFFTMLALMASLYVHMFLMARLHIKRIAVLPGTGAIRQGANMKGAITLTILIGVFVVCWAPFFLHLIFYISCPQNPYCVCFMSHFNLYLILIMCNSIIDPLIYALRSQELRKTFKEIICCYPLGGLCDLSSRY
`COC(=O)c1sccc1NC(=O)c1ccc(Cl)cc1` was tested, and the activation was 3.1%.
`O=C(c1cn(-c2ccccc2)nc1-c1cccnc1)N1CCN(S(=O)(=O)c2ccccc2F)CC1` was tested, and the activation was -2.08%.
`OC[C@@H]1CN(Cc2ccncc2)C[C@H](n2cnc3c(N4CCN(c5ccccc5)CC4)ncnc32)O1` gave an activation of 0.16%.
With `COc1ccc(CN2CCC(C)(Oc3cccc(F)c3)C2)c2ccccc12` (configuration not stated) the activation was 0.37%.
For `O=C(CCCN1C(=O)/C(=C\c2ccco2)SC1=S)Nc1cccc2ccccc12`, the activation was 13.9% (active).
With `O=C(NCCc1c[nH]c2ccc(Cl)cc12)c1ccc([N+](=O)[O-])cc1` the activation was 10.4% (active).
Work on `CC(C)Nc1ncnc2c1nnn2Cc1ccccc1` yielded an activation of -0.12%.
`O=C(Nc1ccc(OCCO)cc1)c1csc([C@H]2C[C@H](O)[C@@H](CO)O2)n1` showed an activation of 1.86%.
For `CCc1ccc(CNC(=O)C2CC(=O)N(CCc3ccc(C)cc3)C2)cc1` (configuration not stated), the activation was -0.56%.
`COc1cccc(NC(=S)NC(=O)c2c(Cl)c(C)nn2C)c1` was tested, and the activation was 16.6% (active).
In the case of `O=C(CCCCCn1c(=S)[nH]c2cc3c(cc2c1=O)OCO3)N1CCN(c2ccc(F)cc2)CC1`, the activation is reported as 13.7% (active).
`CCCNC(=O)c1cc(C2CCCCN2C(=O)OC)on1` (configuration not stated) gave an activation of -0.19%.
`COc1cc(Cn2c3ccc(NC(=O)CC(C)c4ccccc4)cc3c(=O)n2C)ccc1F` (configuration not stated) was tested, and the activation was 1.46%.
In the case of `O=C(Cc1ccc(-c2ccccc2)cc1)NC(c1ccccc1)c1ccccc1`, the activation is reported as 9.56% (active).
In the case of `COc1cccc(CNCCc2c[nH]c3ccccc23)c1OCc1ccccc1F`, the activation is reported as 10.3% (active).
With `Cc1cccc(-c2cnc(C(O)c3cc(C)cc(C)c3)[nH]2)c1` (configuration not stated) the activation was -1.6%.
With `COc1cc(C(O)c2nc(-c3cnn(C)c3)cs2)ccc1F` (configuration not stated) the activation was -1.52%.
`CCCCCNC(=O)c1cccnc1SCC(=O)Nc1ccccc1OC` showed an activation of -0.84%.
`OCCN1CCN(c2ncnc3c2ncn3[C@H]2CN(Cc3ccco3)C[C@@H](CO)O2)CC1` showed an activation of -0.69%.
For `CCCCCC(=O)N1C[C@H](O)[C@@H](n2cc(COC(=O)c3ccccc3)nn2)C[C@@H]1c1ccc(C)cc1`, the activation was 0.09%.
With `COc1ccc(NC(=O)c2cc(-c3ccc(C)o3)nc3ccccc23)cc1` the activation was 9.46% (active).
In the case of `Cc1ccc([C@H]2C[C@H](O)[C@@H](n3cc(COC(=O)c4ccccc4)nn3)CN2C(=O)C2CCCCC2)cc1`, the activation is reported as 9.82% (active).
`CSc1ccc(CN2CCC2(C)C(=O)Nc2ccc(C)c(O)c2)cc1` (configuration not stated) gave an activation of -0.16%.
With `COc1ccc(Sc2ccc(NC(=O)c3cccc(Cl)c3)cc2C#N)cc1` the activation was -0.48%.
`CC1(C)CN(Cc2cccnc2)C(=O)[C@H]1CC(=O)Nc1ccc(Br)cc1` gave an activation of -2.67%.
`CCCCc1ccc(S(=O)(=O)NC(=O)C2(C)CCN2C(=O)c2ccccc2)cc1` (configuration not stated) showed an activation of 0.97%.
`Cn1cc(S(=O)(=O)NC(c2ccccc2)c2ccccc2)c(=O)n(C)c1=O` gave an activation of -0.18%.
Compound `COc1ccccc1C(=O)OCC(=O)NCCNC(=O)COC(=O)c1ccccc1OC` has an activation of -1.16%.
In the case of `CCc1nc2ccc(C(=O)N(C)Cc3ccco3)cn2c1N(C)C(=O)Cc1ccccc1`, the activation is reported as -1.99%.
Compound `Cc1cc(O)ccc1-c1cc(C(=O)NCc2cc(C(F)(F)F)cc(C(F)(F)F)c2)[nH]n1` has an activation of 2.75%.
With `CCN1CCC2(CC1)N=C(c1ccc(F)cc1)C(=S)N2C(=O)c1ccc(C)cc1` the activation was 11.5% (active).
In the case of `Brc1ccc(-c2csc(N/N=C/c3cccnc3)n2)cc1`, the activation is reported as 11.6% (active).
`Cc1cc(Br)ccc1NC(=O)CCCOc1cc(=O)n(C)c2ccccc12` showed an activation of -1.42%.
`CC1(C(=O)NS(=O)(=O)c2cccc(F)c2)CCN1C(=O)Cc1cc(F)ccc1F` (configuration not stated) showed an activation of -0.76%.
In the case of `COc1ccc(-c2cc(NC(C)=O)c3ncc(-c4cc(OC)c(OC)c(OC)c4)n3c2)cn1`, the activation is reported as -0.61%.
Work on `CCOC(=O)c1[nH]cnc1C(=O)Nc1ccccc1C` yielded an activation of 1%.
`COc1ccc(OC)c(NC(=O)c2cc(-c3cc(F)ccc3OCC3CCCO3)n[nH]2)c1` (configuration not stated) showed an activation of 2.25%.
With `COc1ccc(Cl)cc1C(=O)Nc1ccc(N(C)C(C)=O)cc1` the activation was 0.11%.
With `Fc1ccccc1COc1ccccc1CNCc1ccncc1` the activation was -1.5%.
For `CC1(C(=O)NS(=O)(=O)c2ccc3ccccc3c2)CCN1C(=O)C1(c2ccc(Cl)cc2)CCC1` (configuration not stated), the activation was -0.24%.
Work on `CC1(C(=O)Nc2cccc3c2CCCC3)CCN1C(=O)C1(c2ccccc2)CC1` (configuration not stated) yielded an activation of 1.08%.
With `Cc1nn(-c2ccccc2)c(Cl)c1/C=N/NC(=O)c1nn(C)cc1[N+](=O)[O-]` the activation was -2.85%.
With `CCc1nc2ccc(C(=O)Nc3cccc(OC)c3)cn2c1N(CCC(C)C)CCN(C)C` the activation was 0.02%.
`COc1ccc(-c2noc(C(C)NS(=O)(=O)c3ccc(NC(C)=O)cc3)n2)cc1` (configuration not stated) showed an activation of -3.52%.
For `O=C(NC(=S)Nc1ccc(S(=O)(=O)Nc2ncccn2)cc1)c1cccc(Br)c1`, the activation was -2.77%.
`CC1(C)CN(CCc2ccccc2)C(=O)[C@H]1CC(=O)Nc1ccc(Br)cc1` gave an activation of 1.43%.
`Cc1ccc2nc(-c3ccccn3)cc(C(=O)Nc3ccc4c(c3)OCO4)c2c1` was tested, and the activation was 8.55% (active).
For `COc1ccc(OCC(=O)NNC(=O)C2CCC2)cc1`, the activation was -1.99%.
With `OC[C@@H]1CN(Cc2ccc(-c3ccccc3)cc2)C[C@H](n2cnc3c(NC4CCCC4)ncnc32)O1` the activation was 5.7%.
`CCOc1ccc(CNC(=O)C2CCCN(c3nnc(C)c4c(C)n(-c5ccccc5)nc34)C2)cc1` (configuration not stated) showed an activation of 5.34%.
`Cc1ccc(-c2csc(SCC(=O)Nc3cc(C)on3)n2)cc1` was tested, and the activation was 12.5% (active).
For `CCCC(=O)N1CCC1(C)C(=O)NCc1ccc(C(C)C)cc1` (configuration not stated), the activation was 1.64%.
In the case of `COc1ccc(Nc2oc(-c3ccccc3Cl)nc2C#N)cc1`, the activation is reported as 13.3% (active).
`CCN(CC(=O)Nc1c(F)cccc1F)C(=O)c1ccc(S(=O)(=O)N2CCCCC2)cc1` was tested, and the activation was -2.71%.
In the case of `CCNC(=S)Nc1ccc2c(c1)c(=O)n(C)n2Cc1ccc(Cl)cc1`, the activation is reported as -1.45%.
`OC[C@@H]1CN(Cc2ccc(Cl)cc2)C[C@H](n2cnc3c(NCc4ccncc4)ncnc32)O1` was tested, and the activation was 0.2%.
`COc1cc(/C=C/C(=O)OCC(=O)c2ccccc2)cc(OC)c1OC` showed an activation of -2.53%.
`CN(C)C(=O)c1cccc(-c2cnc3c(NC=O)cc(-c4ccc(F)cc4)cn23)c1` was tested, and the activation was 11.3% (active).
`CCCNC(=O)C1(C)CCCN(C(=O)c2cccc(OC(C)=O)c2C)C1` (configuration not stated) was tested, and the activation was -0.89%.
Compound `Cc1ccc(S(=O)(=O)N2CCC(C(=O)OCC(=O)N(C)c3ccccc3)CC2)cc1C` has an activation of -3.84%.
`COc1cncc(-c2cnc3sc(NCCc4ccccn4)nn23)c1` gave an activation of -0.85%.
`OC(c1ccc(F)cc1)c1ncc(-c2cccc(C(F)(F)F)c2)[nH]1` (configuration not stated) showed an activation of 1.88%.
With `O=C(NCCCN1CCOCC1)c1cc(-c2cccc(O)c2)on1` the activation was -2.51%.
Compound `O=C(NCCCN1CCCCC1)c1ccc2c(c1)NC(=O)C(N1CCOCC1)S2` (configuration not stated) has an activation of -0.87%.
Work on `CCCCC(=O)N(C)c1c(CC)nc2c(OCc3ccc(Cl)cc3Cl)cccn12` yielded an activation of 0.75%.
In the case of `CCN(CC)c1ccc(C(=O)N/N=C/c2ccc(N3CCOCC3)cc2)cc1`, the activation is reported as 26.7% (active).
Compound `CCCOc1ccc(/C=N/NC(=O)C2CC2)c(OCCC)c1` has an activation of 0.66%.
With `Cn1c(=S)sc2ccc3ccccc3c21` the activation was 18.2% (active).
With `COCCCNC(=O)c1ccc(-c2c(C)noc2C)c2ccoc12` the activation was -0.44%.
With `CC1(C(=O)Nc2ccccc2Br)CCN1C(=O)CC1CC1` (configuration not stated) the activation was 1%.
With `CCc1nc2c(OCCc3cccc(OC)c3)cccn2c1N(C)C(=O)c1ccc(C)cc1` the activation was -0.79%.
For `COc1ccc(CNC(=O)c2ccc(Br)s2)cc1OC`, the activation was -3.45%.
For `O=C(Nc1ccc2oc(-c3ccc4ccccc4c3)nc2c1)c1cccs1`, the activation was 14.3% (active).
Work on `O=C1/C(=C\c2ccccc2Cl)SC(=S)N1CCC(=O)N1CCCc2ccccc21` yielded an activation of -0.74%.
`Cc1ccc(S(=O)(=O)N(C)C)cc1NC(=O)COC(=O)c1c(C)noc1C` gave an activation of -0.85%.
`CCOC(=O)c1ccc(NC(=O)c2nc[nH]c2C(=O)NCc2ccccc2)cc1` was tested, and the activation was 8.44% (active).
With `COc1ccc(Nc2ncnc3sc(-c4ccccc4)cc23)c(OC)c1` the activation was 10.6% (active).
Work on `O=C(CSc1nc2ccccc2c(=O)[nH]1)Nc1nc(-c2ccc(Br)cc2)cs1` yielded an activation of 0.03%.
`COc1cc(C2C3=C(CCCC3=O)OC3=C2C(=O)CCC3)ccc1OCC(=O)Nc1ccccc1` showed an activation of -1.3%.
`COc1ccccc1Cn1c(CO)nc2ccccc21` was tested, and the activation was 1.82%.
`CCc1ccc(CN(C)C(=O)C2CCC(=O)N(Cc3cccc(OC)c3)C2)nc1` (configuration not stated) was tested, and the activation was -1.43%.
With `CSc1ncccc1C(=O)Nc1ccc2c(c1)OCO2` the activation was -2.93%.
Work on `CC(=O)Nc1ccc(NC(=S)NC(=O)c2ccc([N+](=O)[O-])c(C)c2)cc1` yielded an activation of 0.22%.
`O=C(NC(=S)Nc1cccc2c(O)cccc12)c1cccc(Br)c1` was tested, and the activation was 30.6% (active).
With `COc1ccc(-n2cc(-c3ccccc3)c3c(=S)nc[nH]c32)cc1` the activation was 2.91%.
In the case of `COc1ccc(C(C)(O)c2nc(-c3ccc(C)c(C)c3)cs2)cc1` (configuration not stated), the activation is reported as 0.79%.
With `CC(C)(C)c1ccc(S(=O)(=O)NC(=O)C2(C)CCN2C(=O)CC2CC2)cc1` (configuration not stated) the activation was -2.01%.
`CC(=O)N1CCN(C(=O)c2cc(-c3ccc(C)o3)nc3ccccc23)CC1` showed an activation of -2.54%.
`CSCCC(Nc1ccc(S(=O)(=O)N2CCOCC2)cc1[N+](=O)[O-])C(=O)OCC(=O)N(C(C)C)C(C)C` (configuration not stated) was tested, and the activation was -3.39%.
For `C[C@H](NC(=O)[C@@H]1Cc2ccccc2CN1C(=O)OC(C)(C)C)C(=O)NC1CCCC1`, the activation was -3.11%.
`Cc1ccc(S(=O)(=O)NCCC(=O)NCc2ccc(Cl)cc2)cc1C` gave an activation of -1.43%.
For `CCCNC(=O)c1cc(C2CCCCN2S(=O)(=O)c2ccc(C#N)cc2)on1` (configuration not stated), the activation was 0.19%.
